Screening data as filed in PubChem.
ClpP mod: qHTS Assay for Activators of ClpP; purified B. subtilis ClpP, FRET peptide cleavage, 20 min; Potency, µM (doses to about 57.5 µM), inactives show at the top dose activity change, negative = active; AID 651965, 2013; ATP-dependent Clp protease proteolytic subunit (Bacillus subtilis (strain 168)), P80244; 340,000 tested, 1.9% active; active = well fitted falling curve with a large enough effect; inconclusive = small, poorly fitted or top-dose-only effect; inactive = no such curve, though single readings can be large or run the other way; note: potency is the fitted concentration of half-maximal effect; the source files actives as falling curves though it sought activators and does not explain the sign; nearly all actives have a fitted effect of over 65% in size
Target sequence (P80244 whole entry, looked up): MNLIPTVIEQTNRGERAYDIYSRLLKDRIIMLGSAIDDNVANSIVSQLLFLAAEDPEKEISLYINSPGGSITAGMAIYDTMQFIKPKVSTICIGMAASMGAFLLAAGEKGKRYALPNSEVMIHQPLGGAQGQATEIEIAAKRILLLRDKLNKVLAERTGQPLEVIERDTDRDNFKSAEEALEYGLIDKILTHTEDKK
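Purified B. subtilis ClpP, 10 microg/mL final in Tris/HCl pH8 with KCl, BSA, glycerol and Tween-20, cleaved an Abz/nitrotyrosine-quenched decapeptide. Fluorescence (ex 320, em 430) was read at 0 and 20 min at room temperature. Delta was normalized to 5.8 microM ADEP and DMSO/no-enzyme controls.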
DRD3 antagonist: antagonists of human D3 dopamine receptor; P35462; max response, negative = inhibition, %; AID 652054; 360,000 tested, 2.5% active; D3R cells, DiscoveRx beta-arrestin luminescence, antagonist mode; hits give low values; in the data active = max response below about -50%; inconclusive = no clear call, values can overlap the other calls; note: % is set by controls: 0 for no effect and ±100 for the full control effect
Target sequence (P35462 whole entry, looked up): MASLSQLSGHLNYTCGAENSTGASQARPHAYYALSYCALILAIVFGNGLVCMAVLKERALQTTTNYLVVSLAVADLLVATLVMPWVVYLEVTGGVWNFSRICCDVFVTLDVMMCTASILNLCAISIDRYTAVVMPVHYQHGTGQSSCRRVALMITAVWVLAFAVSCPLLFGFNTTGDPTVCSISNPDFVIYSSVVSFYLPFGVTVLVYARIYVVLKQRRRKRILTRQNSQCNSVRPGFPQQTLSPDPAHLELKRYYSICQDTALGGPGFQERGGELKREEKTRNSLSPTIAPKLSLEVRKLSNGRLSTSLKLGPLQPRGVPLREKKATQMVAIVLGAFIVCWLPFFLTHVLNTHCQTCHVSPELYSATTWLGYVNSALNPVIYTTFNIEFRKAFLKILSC
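Cells expressing the human receptor were seeded at 1500 cells/well, incubated overnight at 37 degrees C in 5% CO2, then exposed to library compounds with dopamine controls for 90 minutes at 37 degrees C before luminescent detection.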
D3 ag: D3 dopamine receptor (human) agonism; P35462; D3R DiscoveRx beta-arrestin cells, luminescence, 90 min; max activation, %; 410,000 tested, 0.58% active; in the data active = max activation above about 30%; note: 0% is about no effect
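Agonist-mode cell screen: cells plated at 1500/well and incubated overnight at 37 °C, then exposed to library compounds for 90 min at 37 °C. Detection reagent was added for 30–60 min at room temperature, and luminescence was read.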
GLP1R ag: agonists of human GLP-1 receptor; HEK293 GLP-1R CRE-luciferase, luminescence, 4-6 h; cells express a hypersensitive GLP-1R form; Potency, µM (doses to about 45.6 µM), for inactives: at the top dose activation, hits mostly activators; 380,000 tested, 0.007% active; note: potency is the fitted concentration of half-maximal effect; % of control where 0% means no effect
GLP-1R inv ag: acts as inverse agonist at human GLP-1 receptor; P43220; HEK293 GLP-1R CRE-luciferase, luminescence, 24 h; GLP-1R form is constitutively active; Potency, µM (titrated, usually from 38.3 µM), inactives show at the top dose activity change, negative = inhibition, most hits filed as inhibitors; 410,000 tested, 1.6% active; note: potency is the fitted concentration of half-maximal effect; % is set by controls: 0 for no effect and ±100 for the full control effect; nearly all actives have a fitted effect of over 55% in size
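Stable HEK293 clone (constitutively active GLP-1R + cAMP-response luciferase); 200 cells/uL plated, 12 h pre-culture, compound 24 hr, 37 deg C/5% CO2; detection reagent 12 min RT; luminescence.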
GLP1R cytotox: cytotoxicity in counter-screen for GLP-1R inverse agonists. 410,000 tested, 0.13% active. AID 624418. Potency, µM (titrated, usually from 38.3 µM), without a hit: at the top dose activity change, negative = inhibition, most hits filed as inhibitors. HEK293 cAMP-luciferase reporter cells, luminescence, 24 h;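 note: loss of luciferase light is scored as toxicity; potency is the fitted concentration of half-maximal effect; % is set by controls: 0 for no effect and ±100 for the full control effect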
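1536-well qHTS counterscreen of the MLSMR; 200 cells/uL, 12 h pre-incubation, 23 nL cpd, 24 h at 37 deg C 5% CO2, luciferase detection reagent, 12 min RT, luminescence. Inhibition = undesired.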
Numbers without * were called inactive; u = inconclusive; x = no result shown; ! = not confirmed by another sample; [ ] = another dose, or the depositor's remark. Compounds with a hit are over-represented: about 5.7% of the library has one in this group of screens. Unless noted, calls come from the whole dose curve; as a rule, active = well fitted curve in the direction sought with a large enough effect; inconclusive = small, poorly fitted or top-dose-only effect, or another doubt; inactive = no such curve, though single readings can be large; an effect the other way counts as inactive or inconclusive.

SMILES	ClpP mod	DRD3 antagonist	D3 ag	GLP1R ag	GLP-1R inv ag	GLP1R cytotox
COc1cccc(NC(=O)CN(C)S(=O)(=O)/C=C/c2ccccc2)c1	-1%	-4	2	10%	u	-8%
O=C(Oc1ccc(Cl)c2cccnc12)c1cccc([N+](=O)[O-])c1	1%	-72*	-26	27%	5µM*	u
CCCOc1ccc(CNC(=O)C2CCN(C(=O)c3sccc3-n3cccc3)CC2)cc1	0%	x	3	x	-21%	5%
O=C(OC[C@@H]1CCCN2CCCC[C@H]12)c1cc2ccccc2oc1=O	25µM*	-21	-15	1%	3%	0%
O=C(O)c1cccc(N/N=C/c2cc(Br)cc(Br)c2O)c1	-3%	-64*	-7	-8%	0%	80%
O=C(Nc1ccc(F)cc1F)N1CCN(c2ccc(Cl)c(Cl)c2)CC1	-1%	x	-11	x	11µM*	2%
NS(=O)(=O)c1cccnc1Nc1c(Cl)cccc1Cl	28µM*	-12	-3	10%	1%	14%
COc1ccc(CNC(=O)c2c(O)c3cc(OC)c(OC)cc3[nH]c2=O)cc1OC	7.9µM*	12	5	0%	46%	-11%
Cc1cc(C)cc(OCC2CNC(=O)O2)c1 (stereo unspecified)	-1%	14	83*!	-2%	16%	5%
O=C(CC12CC3CC(CC(C3)C1)C2)N1CCCC1	0%	-13	-8	6%	-23%	-7%
COc1cc(C(C)=O)ccc1Oc1ncnc2c1cnn2-c1ccccc1	-3%	8	36*	-8%	12%	23%
NC(Cc1ccc(C(F)(F)F)cc1)c1csc(Nc2ccc(C(=O)c3ccccc3)cc2)n1 (stereo unspecified)	-30%	103	7	-6%	u	u
CCOC(=O)/C(=N\Nc1ccc(Br)cc1)N1CCN(c2ccccc2OC)CC1	x	-8	-6	1%	2.2µM*	u
CC(C)C(=O)Nc1cccc(C(=O)OCC(=O)c2ccc(Cl)cc2Cl)c1	-1%	44	31*	1%	-6%	-19%
COc1ccc(C)cc1NC(=O)C1CCCN(S(=O)(=O)c2ccc3c(c2)oc(=O)n3C)C1 (stereo unspecified)	0%	x	3	1%	-13%	-17%
COc1ccccc1-c1nnc2n(CCc3ccccc3)c(=O)c3ccccc3n12	u	x	9	x	6%	0%
COc1ccccc1C1CC(c2cccs2)=NN1C(=O)CCC(=O)O (stereo unspecified)	x	1	4	1%	17%	4%
COc1ccc(C2c3ccc4ccccc4c3Oc3ncn(CCO)c(=N)c32)cc1 (stereo unspecified)	-2%	-4	1	14%	u	-26%
CCOC(=O)c1cc(-c2cc3ccccc3o2)nc2c1c(=O)[nH]c(=O)n2CCOC	7.1µM*	9	-5	4%	12%	-4%
C=CCN1CCCC1CNC(=O)c1cc2[nH]nnc2cc1OC (stereo unspecified)	5%	-81*	-86	-5%	3%	-3%
COc1ccc(C)cc1NC(=O)c1ccc(CN2CCN(c3ccccc3)CC2)cc1	1%	u	20	2%	u	-5%
CCC1CCc2sc(C(=O)NC3CCN(Cc4ccccc4)CC3)cc2C1 (stereo unspecified)	-2%	-72*	-32	8%	5µM*	u
CCc1ccc2occ(CC(=O)Nc3ccc(C)c(C)c3)c2c1	-3%	x	1	x	u	11%
Cc1cccc(CN2CCN(C3CN(C4CCCCC4)S(=O)(=O)C3)CC2)c1 (stereo unspecified)	-4%	-57*	-14	2%	-32%	2%
CCn1c(O)c(N=NC2=NC(=O)CS2)c2ccccc21	-1%	-79*	-16	-6%	8%	u
SMILES	ClpP mod	DRD3 antagonist	D3 ag	GLP1R ag	GLP-1R inv ag	GLP1R cytotox
CC(=O)c1cccc(NC(=S)NC(=O)c2cccc(C)c2)c1	16µM*	2	-6	9%	0%	-13%
CN(C)CC/C=C1/c2ccccc2CS(=O)(=O)c2ccccc21	x	-5	6	6%	8%	-8%
CC(C)CNc1oc(-c2ccccc2Cl)nc1C#N	x	0	-9	32%	-32%	7%
COc1ccc(CNC(=O)c2ccc3c(c2)N(Cc2ccccc2C)C(=O)c2ccccc2S3=O)cc1 (stereo unspecified)	-3%	x	-2	x	-22%	1%
Cc1cc2oc(=O)c(CC(=O)NCCc3ccccc3)c(C)c2c2occ(C(C)(C)C)c12	5%	x	5	x	10µM*	-2%
CC(O)CN(CCN(CC(C)O)CC(C)O)CC(C)O (stereo unspecified)	x	x	-6	0%	x	x
CCC(O)(C(=O)Nc1ccccc1C(F)(F)F)c1ccccc1OC (stereo unspecified)	-1%	6	5	-1%	-24%	1%
N#CC(C(O)c1ccccc1)N1CCOCC1 (stereo unspecified)	-1%	6	7	1%	5%	12%
CCC(CC)C(=O)Nc1cccc(/C(C)=N/NC(=O)c2ccccc2Cl)c1	0%	1	4	-4%	-3%	-15%
COc1cc(COCC(O)CN2CCc3ccccc3C2)cc(OC)c1OC (stereo unspecified)	-2%	-85*	-10	-1%	-23%	4%
O=S(=O)(c1ccc(OCC(O)CN2CCN(c3ccc(F)cc3)CC2)cc1)N1CCOCC1 (stereo unspecified)	4%	-25	-18	-1%	2%	1%
O=C(NCCN1CCN(Cc2ccccc2)CC1)C1CC(=O)N(C2CCCC2)C1 (stereo unspecified)	-2%	-8	-18	-2%	-5%	15%
CCc1ccc2ncc3c(-c4ccccc4)nn(-c4ccccc4)c3c2c1	u	x	1	0%	-18%	4%
